# In all, about 310,000 compounds went through this assay and about 1,900 (0.61%) were called active.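 How the source made its calls: active means plate-corrected calcium response at least 3 library SD above typical, normal starting fluorescence, not activating the receptor alone; inactive means the rest.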 The full list was thinned out, with actives kept by preference.
# Target: Mas-related G-protein coupled receptor member X1 (Homo sapiens) (UniProt Q96LB2)
# Experiment: positive allosteric modulators of MrgX1, primary screen, HEK293 cells, Fluo-4 calcium flux (AID 588675);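 further: compound read alongside a low EC10 to EC30 dose of BAM8-22 agonist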;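 on B-score: peak minus trough fluorescence over baseline measured at the second addition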
# Conditions: MrgX1-HEK293, Fluo-4 calcium flux, FDSS, at 10 µM; hits give high values
# Chain of Mas-related G-protein coupled receptor member X1 (Homo sapiens) (Q96LB2 whole entry, looked up): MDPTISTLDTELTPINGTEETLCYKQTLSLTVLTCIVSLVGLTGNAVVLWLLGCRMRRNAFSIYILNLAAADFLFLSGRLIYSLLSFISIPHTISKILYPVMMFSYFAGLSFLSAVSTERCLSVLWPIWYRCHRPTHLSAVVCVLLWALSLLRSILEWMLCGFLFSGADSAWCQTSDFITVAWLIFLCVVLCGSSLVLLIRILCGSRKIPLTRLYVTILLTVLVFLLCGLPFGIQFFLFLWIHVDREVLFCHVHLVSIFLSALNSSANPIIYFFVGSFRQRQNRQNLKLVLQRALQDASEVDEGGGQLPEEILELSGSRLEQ
row,SMILES,B-score
1,COc1ccc(C(=O)/C=C/c2ccc(-c3ccccc3)cc2)cc1CSCC(=O)O,inactive
2,CC(=O)NS(=O)(=O)c1ccc(N/C(N)=N/c2nc(C)cc(C)n2)cc1,inactive
3,O=C(O)CCn1cc(/C=C/C(=O)c2ccc(Cl)cc2)c(-c2cccc(Br)c2)n1,inactive
4,O=C(CNC(=O)c1ccc(F)cc1)c1ccccc1,inactive
5,COc1ccc(-c2cc(C(=O)NC(Cc3c[nH]c4ccccc34)C(=O)O)c(C)o2)cc1OC (stereo not given),inactive
6,Cc1ccc(NC(=O)Nc2ccc3oc(C)nc3c2)cc1,inactive
7,COc1ccc(CNc2c(CO)cnc3c2cnn3C)cc1,inactive
8,CC1CCC(CN2CCN=C2N(C)C)CC1 (stereo not given),inactive
9,COc1ccc(C(=O)NC(=S)NC2CCCCC2)cc1,7.2 (active)
10,c1ccc(-c2ccc3c(c2)NC(C2Nc4cc(-c5ccccc5)ccc4O2)O3)cc1 (stereo not given),inactive
11,CCOC(=O)C1CCN(S(=O)(=O)c2ccc3c(c2)N(C)C(=O)CC(=O)N3C)CC1,inactive
12,COc1ccc(OC)c(C(=O)c2ccc(Cl)cc2)c1,inactive
13,O=C1c2ccccc2C2=Nc3ccccc3SC(c3ccccc3F)C12 (stereo not given),13.4 (active)
14,CCS(=O)(=O)C1=NSC2=NC(=O)/C(=C\c3cc(C)n(-c4cccc(OC)c4)c3C)C(=N)N21,10.5 (active)
15,COc1ccc(Cl)cc1NC(=O)CN(C)C(=O)c1cc(-c2cccs2)nn1-c1ccccc1,inactive
16,Cc1ccc(S(=O)(=O)n2nc(OC(=O)C(C)(C)C)cc2N)cc1,inactive
17,COc1ccccc1CNC(=O)C1CCN(S(=O)(=O)c2ccc3c(c2)OCCO3)CC1,inactive
18,C#CCOCCOCCOCCNc1nc(N2CCN(C(=O)[C@H](CCCCN)n3cc(CCC(=O)O)nn3)CC2)nc(N2CCN(C(=O)[C@H](CCCCN)n3cc(CC(C)O)nn3)CC2)n1 (stereo not given in full),inactive
19,COC(=O)c1c(NC(=O)CCN2CCOCC2)sc2c1CCCC2,inactive
20,CS(=O)(=O)C1=NN2C(=N)/C(=C\c3ccc(OCCOc4ccccc4)cc3)C(=O)N=C2S1,inactive
21,O=C1CCCCN1CCCC(=O)N1CCCC(Nc2ccc(F)cc2)C1 (stereo not given),inactive
22,CC1=C(C(N)=O)C(c2ccc(Br)cc2)n2ncnc2N1 (stereo not given),inactive
23,Cc1cccc(N(C)C(=O)c2cc(S(=O)(=O)N3CCCCC3)c[nH]2)c1,inactive
24,Cc1cc(NC(=O)CS(=O)(=O)c2cn(C)c3ccccc23)no1,inactive

row,SMILES,B-score
1,COc1ccc(-c2cn[nH]c2-c2ccc(OC)cc2)cc1,inactive
2,CCC(=O)NC(=Nc1nc2ccccc2s1)NC(=O)CC,inactive
3,Cc1c(Cl)cccc1NC(=S)N(Cc1ccccc1)Cc1cccnc1,inactive
4,CC(C)CC(=O)NC(=S)NCc1ccccc1,inactive
5,O=C(Nc1ncc([N+](=O)[O-])s1)C1COc2ccccc2O1 (stereo not given),inactive
6,CCOc1ccc2nc(/N=C/c3nc(-c4ccccc4)oc3O)sc2c1,18.1 (active)
7,O=C(COC(=O)c1ccccc1Br)Nc1nnc(-c2ccccc2)o1,inactive
8,CC(=O)N1c2ccc(S(=O)(=O)N3CCCC(C(=O)Nc4cccc(Cl)c4)C3)cc2CC1C (stereo not given),16.4 (active)
9,COc1ccc(-c2cc(C(F)(F)F)nc(NCc3cccnc3)n2)cc1,inactive
10,COc1cc(Nc2nc3ccc(Cl)cc3n3cnnc23)cc(OC)c1OC,inactive
11,Oc1c(Br)cc(/C=N/NC(=S)NCC2CCCO2)cc1Br (stereo not given),6.64 (active)
12,Cc1ccc(NC(=O)c2cc3ccccc3o2)cc1,inactive
13,O=C(c1ccc(OC2CCN(C(=O)c3cccnc3)CC2)cc1)N1CCCCCC1,6.62 (active)
14,Cc1ccc(C)c(-c2nnc(NC(=O)CS(=O)(=O)c3ccccc3)o2)c1,inactive
15,CC1(C)CC2CC(C)(CN2c2ncnc3ccc(Br)cc23)C1 (stereo not given),13 (active)
16,O=C(NCc1ccccc1Cl)c1ccc2c(=O)n(CC3CCCO3)c(=S)[nH]c2c1 (stereo not given),inactive
17,Cc1cc2ncn(CCCCOc3ccccc3)c2cc1C,10.8 (active)
18,Clc1ccc(Nc2ncnc3c2nnn3Cc2ccccc2)cc1,inactive
19,CC(C)(C)c1nc2ccccc2c(=O)n1N1C(=O)c2ccccc2C1=O,inactive
20,CCn1c(C)nc2c1C(=O)c1ccccc1C2=O,6.92 (active)
21,Cc1coc2c(O)cc3c(c12)OC1(N2CCCCC2)C(=O)NCCCC31 (stereo not given),inactive
22,Oc1ccc(C2Nc3cccc4cccc(c34)N2)cc1,inactive
23,COc1ccc(CCNS(=O)(=O)c2cccc([N+](=O)[O-])c2)cc1,inactive
24,Cc1ccc(C2=N/C(=C\c3ccc(OS(=O)(=O)c4ccc(C)cc4)cc3)C(=O)O2)cc1,inactive

row,SMILES,B-score
1,COc1ccc(F)c(-c2nc(CN3CCC(c4ccccc4)CC3)c(C)o2)c1,inactive
2,COC1(C2=NCCN2)COc2ccccc2O1 (stereo not given),inactive
3,COc1ccc(CN(C)C(=O)Cc2ccsc2)c(OC)c1OC,inactive
4,Cc1cccc(N2CCN(C(=O)COCc3cc(-c4ccc5c(c4)OCO5)on3)CC2)c1C,inactive
5,CC(=O)c1ccc(N=C2SCCCN2C(=O)C2CCCCC2)cc1,inactive
6,O=C(C[C@H]1C(=O)N(c2ccc(F)c(F)c2)C[C@@H]1Cc1ccccc1)Nc1ccccc1,inactive
7,Cc1cc(C)cc(Oc2nc3c(C)cccn3c(=O)c2/C=C(\C#N)C(=O)NC2CCS(=O)(=O)C2)c1 (stereo not given),inactive
8,CCc1ccc(N(CC(=O)Nc2sc3c(c2C(=O)OC)CCCC3)S(C)(=O)=O)cc1,8.16 (active)
9,Cc1ccc(S(=O)(=O)N2CCC(C(=O)NCCC3=CCCCC3)CC2)cc1C,inactive
10,CNC(=O)c1sc(Nc2ccc(OCc3ccccc3)cc2)nc1C,inactive
11,S=C(NCCC1=CCCCC1)Nc1ccccc1,inactive
12,CC1(C)CC(=O)CC2(C1)NCC(c1ccccc1Cl)c1c2[nH]c2ccccc12 (stereo not given),13.7 (active)
13,CC(C)CCn1cnc2c1c(=O)n(CC(=O)NC(N)=O)c(=O)n2Cc1ccccc1,inactive
14,CSc1ccc(CN2C(=O)NC3(CCCCCC3)C2=O)cc1,inactive
15,CCCCn1c(N)c(N(CCC(C)C)C(=O)CC2OC(=O)c3ccccc32)c(=O)[nH]c1=O (stereo not given),inactive
16,COc1ccc(C2=CC(c3cccc(OC)c3)n3nnnc3N2)cc1 (stereo not given),inactive
17,CN1CC(c2ccccc2)C2(COc3ccccc3C2=O)C12C(=O)Nc1ccccc12 (stereo not given),inactive
18,COc1ccc(C2CC(=O)n3c(nc4ccccc43)S2)cc1OC (stereo not given),inactive
19,COc1ccc(C2c3[nH]c4ccccc4c3CCN2CCCn2cccn2)cc1C (stereo not given),inactive
20,O=C(NC1C2CC3CC(C2)CC1C3)c1ccc(N2CCNCC2)c([N+](=O)[O-])c1 (stereo not given),inactive
21,CC(C)N(c1ccccc1)c1ncnc(NCCC(=O)O)c1[N+](=O)[O-],inactive
22,CCOc1cccc2c1OC1(CCCCC1)N1N=C(c3cccnc3)CC21 (stereo not given),inactive
23,CC(NC(=O)c1ccc(N2CCNCC2)c([N+](=O)[O-])c1)C12CC3CC(CC(C3)C1)C2 (stereo not given),6.65 (active)
24,Cc1[nH]n(-c2cccc(Cl)c2)c(=O)c1/C=N/n1c(C)nc2ccccc2c1=O,inactive

row,SMILES,B-score
1,COC(=O)c1c(NC(=O)C2CC(C)=C(C)CC2C(=O)O)sc2c1CCCCC2 (stereo not given),inactive
2,COc1ccccc1CNS(=O)(=O)c1c(C)[nH]c(C)c1C(=O)N1CCCCC1,inactive
3,COc1ccc(-c2nc(N)ncc2-c2ccc(Cl)cc2)c(O)c1,inactive
4,COc1cccc2c(C)c(C(=O)O)[nH]c12,inactive
5,S=C(NCC1CCCO1)N1CCN(c2ccc(Cl)c(Cl)c2)CC1 (stereo not given),inactive
6,COc1cc(OC)nc(N/N=C(\c2ccccc2)c2ccncc2)n1,9.14 (active)
7,CCCc1ccc(OCC(=O)NNC(=S)NC(=O)c2ccco2)cc1,11.9 (active)
8,O=C(Nc1sc2c(c1C(=O)O)CCC2)c1ccccc1F,inactive
9,Cc1c(CC(=O)NCCCCCC(=O)O)c(=O)oc2cc3occ(-c4ccccc4)c3cc12,inactive
10,COC(=O)c1ccc(CN2CCN(CCCc3ccccc3)C(CCO)C2)cc1 (stereo not given),inactive
11,COc1cc(/C=C(\C#N)c2nc3ccccc3[nH]2)ccc1O,inactive
12,N#C/C=C(/c1ccc(F)cc1)N1CCOCC1,inactive
13,CC(C)(C)Oc1ncc(Br)c(OC(C)(C)C)n1,inactive
14,C/C(=N\NC(=O)CC(C)C)c1c(C(F)(F)F)[nH]n(-c2nc3ccccc3s2)c1=O,inactive
15,COc1ccc(CCNS(=O)(=O)c2cccc3cccnc23)cc1OC,inactive
16,Cc1ccc2nc(Nc3ccccc3O)nc(-c3ccccc3)c2c1,inactive
17,O=C(Nc1nc2c(F)cc(F)cc2s1)C1COc2ccccc2O1 (stereo not given),9.52 (active)
18,COc1cccc(OC)c1C(=O)Nc1sc2c(c1C(N)=O)CCCC2,inactive
19,Cc1nc2sccn2c(=O)c1S(=O)(=O)NCCc1ccccc1,inactive
20,COc1cccc(NC(=O)NCCN2CCCCC2)c1,inactive
21,Cc1cccc(NC(=O)C(C)N2C(=O)C3C4CC(C(Br)C4Br)C3C2=O)c1 (stereo not given),9.03 (active)
22,Cc1ccc(Oc2nc3ccccc3n3c(C)nnc23)cc1,inactive
23,CCOc1ccccc1Oc1cn[nH]c1-c1ccc(OC)cc1O,inactive
24,CC[N+](C)(CC)CCC[n+]1c(-c2ccccc2)c2cc(N)ccc2c2ccc(N)cc21,inactive

row,SMILES,B-score
1,Cc1ccc(S(=O)(=O)N2CCOCC2)cc1C(=O)Nc1ccccc1N1CCCC1,inactive
2,CCN(c1cccc(C)c1)S(=O)(=O)c1ccc(-c2coc(C)n2)cc1,8.56 (active)
3,CCOc1cc(/C=C(\C#N)c2nc(-c3cccs3)c(NC(C)=O)s2)ccc1O,inactive
4,Cn1c(S(=O)(=O)O)nc2ccccc21,inactive
5,Cc1ccc2nc(Nc3ccccc3)cc(C)c2c1,14 (active)
6,COc1ccc(OC)c(/C(C)=N\NC(=O)c2cc3cc(Cl)ccc3n2C)c1,6.86 (active)
7,Cc1nc2ccccc2n1CC(O)c1ccccc1 (stereo not given),inactive
8,Cc1cc(NC(=O)COC(=O)COc2ccc(Cl)cc2C)c([N+](=O)[O-])cc1C,inactive
9,COc1ccc(C(=O)CN2C(=O)NC3(CCc4ccccc43)C2=O)c(OC)c1 (stereo not given),inactive
10,O=C(/C=C/c1ccc(OCc2c(F)cccc2Cl)cc1)N1CCOCC1,inactive
11,Cc1cc(Nc2ccc(Br)cc2)nc2ccccc12,inactive
12,Cn1c(-c2ccc(F)cc2)cc2onc(-c3ccccc3Cl)c2c1=O,inactive
13,COc1cccc(-c2cnc(OC(C)(C)C)nc2OC(C)(C)C)c1,6.93 (active)
14,C=CCn1cc(Cl)cc(C(=O)Nc2ccccc2)c1=O,inactive
15,Cc1c(C(=O)N2CCN(c3ccc(F)cc3)CC2)oc2c1C(=O)CCC2,7.4 (active)
16,COc1ccccc1-n1nnnc1S(=O)(=O)Cc1ccc(Cl)cc1,inactive
17,CCOc1ccc(NC(=O)N2CC=C(n3c(=O)[nH]c4ccccc43)CC2)cc1,7.16 (active)
18,CCCNc1c(N)c(=O)c1=O,inactive
19,COC(=O)c1ccc(NC(=O)C(C)N2C(=O)c3ccccc3C2=O)cc1 (stereo not given),inactive
20,O=C(Nc1ccc(F)cc1)c1cc2c(s1)CCCC2,inactive
21,Cc1nonc1C1CCCN1Cc1nc(-c2ccc(F)cc2F)oc1C (stereo not given),7.14 (active)
22,CC(=O)N1N=C(c2ccccc2)OC1c1cccnc1 (stereo not given),inactive
23,CCN(CC(=O)NCc1cccs1)C(=O)c1cccc(S(=O)(=O)Nc2ccccc2OC)c1,inactive
24,CC(C)(C)c1ccc(Oc2ccc(N)cc2)cc1,inactive
